Laboratory results: PubChem BioAssay (Tox21)
Inconclusive results are not listed. Entries that show only a call come without a potency. A number with no mark means an inactive call. Activity calls are given as the source filed them. Calls follow the shape of the dose curve; as a rule, active = well fitted inhibition curve with a large enough effect in the signal ratio in the repeat runs (not every such curve was filed as active); inconclusive = weak or mixed curves; inactive = flat fitted curve, though single readings scatter; the % refers to the signal ratio.

Biological target: Progesterone receptor (Homo sapiens) (UniProt P06401)
Sequence (P06401 whole entry, looked up): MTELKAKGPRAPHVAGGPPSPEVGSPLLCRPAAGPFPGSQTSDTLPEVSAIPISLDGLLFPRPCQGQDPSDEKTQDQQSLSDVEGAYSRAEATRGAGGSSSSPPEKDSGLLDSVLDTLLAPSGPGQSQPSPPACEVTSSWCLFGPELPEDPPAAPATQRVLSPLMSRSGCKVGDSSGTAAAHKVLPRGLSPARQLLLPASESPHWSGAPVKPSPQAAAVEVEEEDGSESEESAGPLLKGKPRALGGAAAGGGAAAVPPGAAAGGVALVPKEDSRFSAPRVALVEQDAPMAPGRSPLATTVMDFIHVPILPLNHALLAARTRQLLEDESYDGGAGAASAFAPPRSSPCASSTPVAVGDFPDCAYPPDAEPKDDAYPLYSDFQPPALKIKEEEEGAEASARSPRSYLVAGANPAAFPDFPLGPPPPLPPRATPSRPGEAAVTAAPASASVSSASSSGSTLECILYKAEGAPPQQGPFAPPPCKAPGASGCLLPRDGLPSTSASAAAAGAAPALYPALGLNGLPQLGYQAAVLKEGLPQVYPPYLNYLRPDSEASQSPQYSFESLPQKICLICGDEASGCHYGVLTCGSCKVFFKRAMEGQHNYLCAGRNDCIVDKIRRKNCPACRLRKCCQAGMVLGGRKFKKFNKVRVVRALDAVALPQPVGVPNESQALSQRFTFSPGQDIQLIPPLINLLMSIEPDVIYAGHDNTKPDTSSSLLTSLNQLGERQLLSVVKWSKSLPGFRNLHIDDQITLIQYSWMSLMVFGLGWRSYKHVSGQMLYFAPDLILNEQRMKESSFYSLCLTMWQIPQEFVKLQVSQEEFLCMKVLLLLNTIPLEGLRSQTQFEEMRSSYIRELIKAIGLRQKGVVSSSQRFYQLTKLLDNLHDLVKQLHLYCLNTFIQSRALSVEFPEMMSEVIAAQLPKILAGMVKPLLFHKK
Assay: qHTS assay to identify small molecule antagonists of the progesterone receptor (PR) signaling pathway (AID 1346795)
Details: PR-UAS-bla HEK293T, beta-lactamase FRET ratio, 16 h; series mostly up to 92.4 µM
Source text: National Center for Advancing Translational Sciences [NCATS]
NIH Chemical Genomics Center [NCGC]
U.S. Environmental Protection Agency [EPA]
National Institutes of Environmental Health Sciences [NIEHS]
National Toxicology Program [NTP]
U.S. Food and Drug Administration [FDA]
Progesterone receptor (PR), a nuclear hormone receptor, plays an important role in development, metabolic homeostasis and reproduction. […] Endocrine disrupting chemicals (EDCs) and their interactions with steroid hormone receptors like PR causes disruption of normal endocrine function. To identify the compounds that inhibit PR signaling, a PR-UAS-bla GripTite cell line i.e. PR-UAS-bla HEK293T (Invitrogen, Carlsbad, CA, USA) containing a beta-lactamase reporter gene under the control of an Upstream Activator Sequence (UAS) was used to screen Tox21 10K compound library.
Tox21 Assay Protocol Summary:
PR-UAS-bla HEK293T cells were dispensed at 3,000 cells/4 uL of assay medium containing 2% charcoal stripped FBS per well into black wall/clear-bottom 1536-well plates using a Multidrop Combi (ThermoFisher Scientific, Waltham, MA) dispenser. After the assay plates were incubated at a 37C and 5% CO2 for 6 hr, 23 nL of compounds dissolved in DMSO, positive controls or DMSO only was transferred to the assay plate by a Pintool station (Kalypsys, San Diego, CA), followed by addition of 1 uL (1nM as final concentration) of Promegestone (R5020) in assay medium using a BioRAPTR FRD (Flying Reagent Dispenser, Aurora Discovery, San Diego, CA). The plates were incubated at 37C and 5% CO2 for 16 hr. Then 1 uL of LiveBLAzer B/G FRET substrate was added using a FRD. After the plates were incubated at room temperature for 2 hours, fluorescence intensity was measured by an Envision plate reader (PerkinElmer, Shelton, CT).
Potency is read from the fitted curve at half-maximal effect.

SMILES | Potency | activity change, negative = inhibition
O=P(O)(OCc1ccccc1)OCc1ccccc1 | inactive | –
O=C(O)c1ccccc1Cl | inactive | –
NCC(=O)O | – | 9.41% [at 18.9 µM]
C/C=C/C(=O)CC | – | -21.4% [at 18.9 µM]
CC[N+](C)(CC)CCOC(=O)C(O)(c1ccccc1)C1CCCCC1 (stereo not given) | inactive | –
CCCCCCCC/C=C\CCCCCCCC(=O)OCC | inactive | –
NCc1ccccc1Sc1ccccc1CO | inactive | –
CCCCc1ncc(/C=C(\Cc2cccs2)C(=O)O)n1Cc1ccc(C(=O)O)cc1 | inactive | –
OC(C#CCN1CCCC1)(c1ccccc1)c1ccccc1 | inactive | –
CN(C)CCN(Cc1ccc(Cl)cc1)c1ccccn1 | inactive | –
CNCCCCOc1ccccc1Cc1ccccc1 | 26.6 µM (active) | –
CC(C)O.CC(C)O.CCOC(=O)/C=C(\C)O.CCOC(=O)/C=C(\C)O.[Ti] | inactive | –
Nc1cccc(S(=O)(=O)c2cccc(N)c2)c1 | inactive | –
O=C(O)c1ccc(-n2nc(-c3ccccc3O)nc2-c2ccccc2O)cc1 | 6.68 µM (active) | –
O=C(NCCO[N+](=O)[O-])c1cccnc1 | inactive | –
Nc1ccc(S(=O)(=O)Nc2ccccc2)cc1 | inactive | –
O=C1OC(CN2CCOCC2)CN1/N=C/c1ccc([N+](=O)[O-])o1 (stereo not given) | inactive | –
CCCCCCCN | inactive | –
c1cc(CCCc2ccncc2)ccn1 | 54.5 µM (active) | –
COc1cc2c(cc1OC)C(C(C(=O)N(CCc1ccc(OC)c(OC)c1OC)CCc1ccc(OC)c(OC)c1OC)c1ccccc1)=NCC2 (stereo not given) | inactive | –

SMILES | Potency | activity change, negative = inhibition
C=C(C)C(=O)OCCO | inactive | –
c1ccc(CNCCNCc2ccccc2)cc1 | inactive | –
COc1ccc(C(=O)N2CCN(CC(=O)N3CCOCC3)CC2)cc1 | inactive | –
CCC(=O)O[C@]1(C(=O)CCl)[C@@H](C)C[C@H]2[C@@H]3CCC4=CC(=O)C=C[C@]4(C)[C@@]3(F)[C@@H](O)C[C@@]21C | inactive | –
C[N+](C)(C)CCOC(=O)CCC(=O)OCC[N+](C)(C)C | inactive | –
CCCCO | inactive | –
CC(=O)c1ccc2c(c1)N(CCCN(C)C)c1ccccc1S2 | inactive | –
C/C=C/C=C/CO | inactive | –
CN1CCC(=C2c3ccccc3Sc3ccccc32)CC1 | 23.7 µM (active) | –
CN(Cc1ccc(C(C)(C)C)cc1)Cc1cccc2ccccc12 | inactive | –
Cc1cccc(Nc2ccccc2)c1 | inactive | –
Cc1cccc(C)c1NC(=O)CN(CC(=O)O)CC(=O)O | inactive | –
COc1ccc(C)cc1[N+](=O)[O-] | inactive | –
COc1cc(C(=O)OCCCN2CCCN(CCCOC(=O)c3cc(OC)c(OC)c(OC)c3)CC2)cc(OC)c1OC | inactive | –
CC1=CC[C@H](C(C)C)C=C1 | inactive | –
CCN(CC)CCNC(=O)c1cc(Br)c(N)cc1OC | inactive | –
CCCCCCCCO[C@@H]1O[C@H](CO)[C@@H](O)[C@H](O)[C@H]1O | inactive | –
O=C(O)C(S)C(S)C(=O)O (stereo not given) | inactive | –
Nc1c(CC(=O)O)cccc1C(=O)c1ccc(Br)cc1 | inactive | –
CCCCCCCC#N | inactive | –
